Screen size: about 310,000 compounds; about 14,000 (4.5%) showed an effect of 50% or more. Effects have a minus sign here. The sample as a whole holds a higher share of strong results than the screen did.
Molecular target: human ether-à-go-go-related gene (hERG) potassium channel (human, UniProt Q12809)
Test: primary screen, population patch clamp on CHO cells stably expressing hERG; higher = less effect of the substance
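Note: peak tail current of the secondary pulse compared with the same well before compound.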

human ether-à-go-go-related gene (hERG) potassium channel, sequence (Q12809 whole entry, looked up): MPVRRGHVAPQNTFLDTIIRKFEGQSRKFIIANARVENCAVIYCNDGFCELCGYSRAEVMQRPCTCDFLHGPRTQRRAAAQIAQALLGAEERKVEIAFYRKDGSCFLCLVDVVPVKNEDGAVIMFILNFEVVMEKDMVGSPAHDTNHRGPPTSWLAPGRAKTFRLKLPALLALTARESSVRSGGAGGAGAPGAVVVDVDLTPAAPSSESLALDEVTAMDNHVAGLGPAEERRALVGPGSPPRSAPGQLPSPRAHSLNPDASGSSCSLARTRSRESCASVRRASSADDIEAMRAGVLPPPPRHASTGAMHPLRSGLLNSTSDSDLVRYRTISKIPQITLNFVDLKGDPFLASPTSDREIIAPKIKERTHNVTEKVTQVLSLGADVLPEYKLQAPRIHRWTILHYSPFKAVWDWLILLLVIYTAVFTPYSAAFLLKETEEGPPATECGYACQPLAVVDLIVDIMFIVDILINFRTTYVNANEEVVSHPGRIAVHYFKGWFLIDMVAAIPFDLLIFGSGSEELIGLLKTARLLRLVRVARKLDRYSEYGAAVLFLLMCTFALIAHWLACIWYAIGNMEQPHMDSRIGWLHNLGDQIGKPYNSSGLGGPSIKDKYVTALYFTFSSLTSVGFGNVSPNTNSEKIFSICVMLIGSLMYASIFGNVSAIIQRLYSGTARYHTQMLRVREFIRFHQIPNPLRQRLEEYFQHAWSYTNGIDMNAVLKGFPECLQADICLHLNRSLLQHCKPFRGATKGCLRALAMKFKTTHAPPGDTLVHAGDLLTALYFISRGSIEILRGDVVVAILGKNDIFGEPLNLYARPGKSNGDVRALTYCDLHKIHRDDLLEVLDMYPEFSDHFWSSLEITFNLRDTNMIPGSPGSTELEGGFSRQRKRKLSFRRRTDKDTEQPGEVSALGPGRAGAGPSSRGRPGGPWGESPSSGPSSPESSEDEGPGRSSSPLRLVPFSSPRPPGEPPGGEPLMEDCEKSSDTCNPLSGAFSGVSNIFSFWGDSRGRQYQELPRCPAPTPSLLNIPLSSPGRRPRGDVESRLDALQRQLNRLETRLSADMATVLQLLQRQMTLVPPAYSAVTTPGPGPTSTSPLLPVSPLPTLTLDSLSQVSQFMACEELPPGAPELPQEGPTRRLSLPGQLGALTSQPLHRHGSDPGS

Structure (SMILES)	hERG current change (%, negative = inhibition) at 10uM
CCOC(=O)N1C2=NC(C(=O)OC)=C(C(=O)OC)[C@@H]3N(C)c4ccc(OC)cc4[C@]23C[C@H]1C(=O)OC	6.52%
CCCCCCCCCC(=O)N[C@H](CN1CCOCC1)[C@H](O)c1ccccc1.Cl	-16.6%
CO/N=C/NC(=O)Cc1cn(-c2ncc(C(F)(F)F)cc2Cl)c2ccccc12	3.84%
CC(C)CN1CCN(Cc2cccn2-c2ccc(Cl)cn2)CC1CCO (stereo not shown)	-64.6%
CCC(C)CCN1C(Nc2ccccc2)=NC[C@@H]1CC(C)C (stereo partly shown)	-41.1%
CCN(Cc1ccccc1)C(=O)COC(=O)c1c(C)nsc1NC	-6.97%
COc1cc(C)nc(N2CCCC(C(=O)Nc3cccc(Cl)c3C)C2)n1 (stereo not shown)	0.916%
COc1cc2nc(SCC(=O)c3ccc(Br)cc3)n3nc(C)nc3c2cc1OC	-17.7%
COc1ccc(NCc2ccsc2)cc1	2.52%
CCC1Oc2ccc(C)cc2N(CC(=O)NC2CCCCC2)C1=O (stereo not shown)	5.8%
Cc1oc(-c2ccc(C(F)(F)F)cc2)nc1CN(Cc1ccccn1)C[C@@H]1CCC(=O)N1	-38.2%
O=C(N=C1SC2CS(=O)(=O)CC2N1c1ccc(Cl)cc1Cl)C1CC1 (stereo not shown)	-7.48%
O=C(CN(CCc1ccccc1)C(=O)c1csnn1)NC1CCCC1	-4.71%
Cc1c(C(=O)Nc2ccc3c4c(cccc24)CC3)cccc1[N+](=O)[O-]	9.1%
CN(C)C(=O)c1cc(C(=O)c2ccccc2Cl)c[nH]1	11.8%
COC(=O)CCc1nc2cc(Cl)ccc2n(Cc2ccccc2)c1=O	-23.1%
COc1ccc(C(=O)OCCc2sc[n+](CC(=O)c3ccccc3)c2C)cc1.[Br-]	-48.9%
CN(C)C=O.O=C(NCCc1ccccc1)c1oc2ccccc2c1COc1ccccc1	12.4%
COc1cccc(CC2(CO)CCN(Cc3cn(C)nc3C)CC2)c1	18.3%
O=C(CSC1=NCCN1)Nc1ccccc1[N+](=O)[O-]	11.2%
CSc1sc(C(=O)N(C)C)cc1S(=O)(=O)C(C)C	1.94%

Structure (SMILES)	hERG current change (%, negative = inhibition) at 10uM
CCCCCn1c(=O)c(C(=O)NCc2ccncc2)c(O)c2ccccc21	-53.7%
CCCCN1C(=S)NC[C@@H]1Cc1ccccc1	-11.8%
Cc1ccc(/C=N/NC(=O)C(NC(=O)c2ccccc2)c2n[nH]c(=O)c3ccccc23)cc1 (stereo not shown)	-2.54%
CC1(C)NC(=O)N(CC(O)COC2CCCCC2)C1=O (stereo not shown)	8.64%
O=C1N(c2ccc(Cl)cc2)C(c2ccc(Cl)cc2)N2CCCN12 (stereo not shown)	-16.7%
CCOC(=O)N1CCN(C(=O)Cn2nc(C)n3nc(-c4ccc(OC)cc4)cc3c2=O)CC1	13.4%
CCN(CCn1cccn1)C(=O)c1cc(COc2ccc(F)cc2Cl)on1	-15.4%
COc1ccc(CCNC(=O)NCCc2c[nH]c3ccccc23)cc1OC	-3.31%
O=C(NC(=O)c1cccc(Cl)c1)OC[C@@H]1CCCN2CCCCC12 (stereo partly shown)	-60.9%
CCCNC(=O)c1ccc2c(c1)ncn2-c1cc(C)cc(C)c1	-55.1%
O=C(COc1ccccc1)N1CCN(C(=O)Cc2ccccc2)CC1	-1.51%
Cc1ccccc1-c1nc2cc(NC(=O)C3CC3)ccc2o1	7.97%
CSc1ccccc1C(=O)N1CCCC(CNC(=O)c2ccc(F)cc2)C1 (stereo not shown)	15.3%
COc1ccc(N2CCc3c(C)nc(SC)nc32)cc1	3.4%
CC1CCN(c2oc(-c3ccco3)nc2S(=O)(=O)c2ccccc2)CC1	-6.14%
COc1ccc(CNC(=O)CCc2nnc3ccc(N4CCC5(CC4)OCCO5)nn23)cc1	15.1%
Cl.O=C(COc1ccccc1)N1CCN(CC(O)COc2ccccc2)CC1 (stereo not shown)	-50.8%
CCN1CCN(C(c2cccs2)C(C)NC(=O)C(C)C)CC1 (stereo not shown)	9.03%
CCN1CCCC1CN(Cc1cc2ccc(C)cc2[nH]c1=O)C(=S)Nc1ccccc1C(=O)OC (stereo not shown)	-85.2%
CCCc1nn(C(=O)c2ccccc2)c2c1C(=O)CC(C)(C)C2	11.5%
COc1ccc(C)cc1NC(=O)CSc1nnc(-c2ccco2)n1Cc1ccco1	-12.8%

Structure (SMILES)	hERG current change (%, negative = inhibition) at 10uM
O=C(Cc1c(Cl)cccc1Cl)OCC(=O)N1CCN(C(=O)c2ccco2)CC1	-14.9%
COc1cc(CCC(=O)N2CCN(c3cccc(C)c3C)CC2)cc(OC)c1OC	-2.88%
CCOC(=O)N1CCN(C(=O)c2ccc(Cl)c(NC(=O)c3cccs3)c2)CC1	-54.7%
CCOC(=O)C1=C(C)NC(=O)C(C(N)=O)C12CCCCC2 (stereo not shown)	12.4%
Cc1cc(=O)n2nc(N3CCC(C(=O)NCc4cccc(Br)c4)CC3)sc2n1	-51.4%
Cc1ccccc1N1CCN(C2CCCN(C(=O)CCC(=O)N(C)C)C2)CC1 (stereo not shown)	9.34%
CCc1ccc2c(c1)cc(C)c1nnc(SCC(=O)Nc3cc(OC)c(OC)cc3C(=O)O)n12	5.98%
CC(=O)c1c(C)[nH]c(C(=O)Nc2ccc(Cl)cc2)c1C	-9.14%
O=C(CCCCCCN1C(=O)c2ccccc2C1=O)N1CCC(c2ccccc2)C1 (stereo not shown)	-39.7%
CCCC(c1nnnn1CCc1ccccc1)N1CCN(C2CCCC2)CC1 (stereo not shown)	-48.9%
CCOc1ccc(C(=O)N2CCC3(CC2)NCCc2[nH]cnc23)cc1	-70.1%
CN(C)c1ccc(C(=O)N2CCCC(N3CCN(Cc4ccc5c(c4)OCO5)CC3)C2)cc1 (stereo not shown)	-82.3%
CN(Cc1cc2ccccc2[nH]c1=O)C(=O)C1CCCCC1	-71.6%
CCN(CC)S(=O)(=O)c1ccc(N2CCOCC2)c(NC(=O)CN2C(=O)NC(C)(c3ccccc3)C2=O)c1 (stereo not shown)	-24.1%
COc1ccccc1CNc1ccc2nnc(CCNC(=O)c3ccc(C)cc3)n2n1	-0.303%
CCOc1cc(CNCC2CCCN2CC)cc(Cl)c1OC.Cl (stereo not shown)	-18%
CCN1CCN(CCNC(=O)c2ccc(CS(=O)(=O)c3ccccc3C)o2)CC1	-1.23%
COc1ccc(Cl)cc1C(=O)CSc1nnnn1C1CCCC1	-6.05%
CN(C)C(=S)NC1(C)CCS(=O)(=O)C1 (stereo not shown)	6.89%
COc1ccc(C(=O)Nc2ccnn2C2CCN(Cc3ccncc3)CC2)cc1	-8.86%
CC(C)OCCCn1c(=N)c(C(N)=S)cc2c(=O)n3ccccc3nc21	-81.5%

Structure (SMILES)	hERG current change (%, negative = inhibition) at 10uM
Cc1cc(OCC(O)CN2CCN(c3ccccn3)CC2)cc(C)c1Cl.Cl (stereo not shown)	-0.237%
COc1cc(CN(CCN(C)C)Cc2ccccc2)ccc1OCc1ccccc1.O=C(O)C(=O)O	-31%
COc1cc(/C=N/NC(=O)c2ccoc2C)ccc1OCCN1CCCCC1	-31.6%
O=C(NC1CCCCC1)C(c1ccc(F)cc1)N(C(=O)c1csnn1)C1CCCC1 (stereo not shown)	-7.88%
Cc1ccc(-c2noc(C3CCCCC3)n2)cc1	16.1%
Cc1cc2cc(CN(CCCO)S(=O)(=O)c3cccc4nsnc34)c(=O)[nH]c2cc1C	0.493%
COc1ccc(CN2CCN(C(=O)c3ccc(F)cc3)CC2)c(OC)c1.O=C(O)C(=O)O	-44.3%
CN1CCC(OC(=O)COc2ccccc2)CC1.Cl	15.1%
CCOc1ccc(C(=O)C2CCN(C(=O)c3ccc([N+](=O)[O-])cc3)CC2)cc1	-79.9%
COc1cc(NC(=O)c2c(F)c(F)c(OC)c(F)c2F)ccc1NC(=O)c1cccs1	11.2%
CC(=O)N1CCC(N(CCCOC(C)C)S(=O)(=O)c2ccc([N+](=O)[O-])cc2)CC1	-35.3%
O=C1c2ccccc2-c2c1cccc2C(=O)N1CCCCCC1	0.506%
Cn1c(Cn2c(=O)sc3ccccc32)nnc1SCc1ccc(F)cc1	-21.6%
CC(=O)N=c1c(C#N)cc2c(=O)n3cccc(C)c3nc2n1CCCOC(C)C	-50.4%
O=C(NCCCn1ccnc1)c1ccco1	-4.47%
O=c1[nH]c(=S)n(-c2ccccc2)c(O)c1/C=N/N1CCOCC1	-2.11%
C/C(=N\NC(=O)c1cc(O)cc(O)c1)c1ccc(NC(=O)Cc2ccccc2)cc1	14.2%
Cc1nc(C(=O)Nc2ccc(Cl)cc2)nn1-c1ccc([N+](=O)[O-])cc1	-58.6%
COc1ccc(OC)c(CN2CCN(c3ccccc3OC)CC2)c1	-32.7%

Reference: paper PMC4336329 (PLoS ONE, 2015)
